For 158 variants, enrichment ratio results are on record in a collection of fitness landscapes (doi:10.1126/science.1257360).

In all, about 140,000 sequences were measured (“enrichment ratio after two sorts for PhoP signalling”: median about 0, highest 2% from about 11 on). For the sample, the highest values were picked, then their nearest neighbours and some sequences at random.

The labels stand for the following.
B1: PhoQ; a variant is named by its letters at X, in order, P23837 (parent)
chain: MKKLLRLFFPLSLRVRFLLATAAVVLVLSLAYGMVALIGYSVSFDKTTFRLLRGESNLFYTLAKWENNKLHVELPENIDKQSPTMTLIYDENGQLLWAQRDVPWLMKMIQPDWLKSNGFHEIEADVNDTSLLLSGDHSIQQQLQEVREDDDDAEMTHSVAVNVYPATSRMPKLTIVVVDTIPVELKSSYMVWSWFIYVLSANLLLVIPLLWVAAWWSLRPIEALAKEVRELEEHNRELLNPATTRELTSLVRNLNRLLKSERERYDKYRTTLTDLTHSLKTPLXXLQXXLRSLRSEKMSVSDAEPVMLEQISRISQQIGYYLHRASMRGGTLLSRELHPVAPLLDNLTSALNKVYQRKGVNISLDISPEISFVGEQNDFVEVMGNVLDNACKYCLEFVEISARQTDEHLYIVVEDDGPGIPLSKREVIFDRGQRVDTLRPGQGVGLAVAREITEQYEGKIVAGESMLGGARMEVIFGRQHSAPKDE

The assay covers variants of B1. Kind of assay: enrichment ratio after two sorts for PhoP signalling (ratio (wild type AVST 3.29)); higher = more functional. As to conditions: with PhoP (E. coli).
As for QIAI, the enrichment ratio came to 2.26.

As for SIKG, the enrichment ratio is ≤ 0.25.

With LGAF, the enrichment ratio was ≤ 0.25.

VRDP: the enrichment ratio is ≤ 0.25.

For the variant HMSS, the enrichment ratio was ≤ 0.25.

On to PMDA, for which the enrichment ratio is ≤ 0.25.

As for SGWG, the enrichment ratio was ≤ 0.25.

SGTS: the enrichment ratio is 7.16.

On to SGDG, for which the enrichment ratio was ≤ 0.25.

On to SGTG, for which the enrichment ratio is 15.9.

For SGTA, the enrichment ratio was determined as 7.55.

In the case of SGTI, the enrichment ratio stood at 16.7.

As for AGFW, the enrichment ratio is ≤ 0.25.

VWNV: the enrichment ratio is ≤ 0.25.

As to GLKA, the enrichment ratio was ≤ 0.25.

For ENWV, the enrichment ratio is ≤ 0.25.

Turning to NKIG, the enrichment ratio was ≤ 0.25.

Take PDHR: the enrichment ratio was ≤ 0.25.

On to NAML, for which the enrichment ratio is ≤ 0.25.

With TAML, the enrichment ratio turned out to be 25.8.

As for HTML, the enrichment ratio is 11.7.

Consider HRML, for which the enrichment ratio was ≤ 0.25.

Consider HYML, for which the enrichment ratio is ≤ 0.25.

Take KAML: the enrichment ratio was ≤ 0.25.

Take DPPS: the enrichment ratio is ≤ 0.25.

For the variant DWCY, the enrichment ratio is ≤ 0.25.

For QECY, the enrichment ratio is ≤ 0.25.

Take RNCY: the enrichment ratio is ≤ 0.25.

In the case of KYCY, the enrichment ratio was ≤ 0.25.

Turning to SNCY, the enrichment ratio amounted to 7.63.

SQCY: the enrichment ratio came out at 12.2.

Take SECY: the enrichment ratio was 13.7.

In the case of MECY, the enrichment ratio worked out at 4.09.

SRCY: the enrichment ratio was ≤ 0.25.

Regarding TECY, the enrichment ratio came to 16.2.

Consider TQCY, for which the enrichment ratio came to 15.8.

As for IQCY, the enrichment ratio was ≤ 0.25.

As for GSCQ, the enrichment ratio was determined as 8.75.

As for GDAQ, the enrichment ratio is ≤ 0.25.

Consider TRTV, for which the enrichment ratio came out at 9.35.

Take SEWD: the enrichment ratio is ≤ 0.25.

KVEG: the enrichment ratio is ≤ 0.25.

LQIG: the enrichment ratio was ≤ 0.25.

Regarding AKTT, the enrichment ratio was determined as 3.25.

With MKTT, the enrichment ratio is ≤ 0.25.

In the case of SRTT, the enrichment ratio was ≤ 0.25.

Turning to TQTT, the enrichment ratio amounted to 23.1.

For EQTT, the enrichment ratio is ≤ 0.25.

Consider SETT, for which the enrichment ratio turned out to be 12.6.

As for KYTT, the enrichment ratio is ≤ 0.25.

For the variant YTTT, the enrichment ratio was ≤ 0.25.

In the case of TKTT, the enrichment ratio was 11.6.

Regarding TTTT, the enrichment ratio is 12.1.

On to FQTT, for which the enrichment ratio is ≤ 0.25.

LTTT: the enrichment ratio was ≤ 0.25.

On to YAIP, for which the enrichment ratio was ≤ 0.25.

Take IDRF: the enrichment ratio is ≤ 0.25.

ATER: the enrichment ratio was ≤ 0.25.

For the variant NGCY, the enrichment ratio is ≤ 0.25.

On to PIGE, for which the enrichment ratio was ≤ 0.25.

Turning to SMQQ, the enrichment ratio is ≤ 0.25.

As for IGVV, the enrichment ratio was ≤ 0.25.

With ISAV, the enrichment ratio was found to be 0.486.

In the case of ADQP, the enrichment ratio is ≤ 0.25.

With APWD, the enrichment ratio is ≤ 0.25.

Turning to PTFA, the enrichment ratio was ≤ 0.25.

Turning to KRKW, the enrichment ratio is ≤ 0.25.

For MIGL, the enrichment ratio is 1.45.

On to SQTT, for which the enrichment ratio worked out at 11.4.

For TSTT, the enrichment ratio was 15.1.

SCTT: the enrichment ratio came out at 11.4.

For ICTT, the enrichment ratio was determined as 11.9.

For the variant VCTT, the enrichment ratio is ≤ 0.25.

Consider SITT, for which the enrichment ratio worked out at 6.9.

As for KSTT, the enrichment ratio is ≤ 0.25.

With MMTT, the enrichment ratio was ≤ 0.25.

As for LCTT, the enrichment ratio is ≤ 0.25.

For the variant KCTT, the enrichment ratio is ≤ 0.25.

As to SPTT, the enrichment ratio was ≤ 0.25.

FCTT: the enrichment ratio was ≤ 0.25.

GPRY: the enrichment ratio is ≤ 0.25.

For the variant TYWS, the enrichment ratio was ≤ 0.25.

Consider LGDG, for which the enrichment ratio is 0.39.

As for IKPA, the enrichment ratio is ≤ 0.25.

Regarding YKHD, the enrichment ratio is ≤ 0.25.

In the case of TNPV, the enrichment ratio is ≤ 0.25.

Consider YHGA, for which the enrichment ratio is ≤ 0.25.

With TSAQ, the enrichment ratio turned out to be 19.6.

With TDAQ, the enrichment ratio came out at 13.4.

KSAQ: the enrichment ratio was ≤ 0.25.

As for NSAQ, the enrichment ratio was ≤ 0.25.

Turning to FDAQ, the enrichment ratio is ≤ 0.25.

With LTAQ, the enrichment ratio was ≤ 0.25.

EETH: the enrichment ratio is ≤ 0.25.

As for DEAP, the enrichment ratio was ≤ 0.25.

LAGN: the enrichment ratio is ≤ 0.25.

Take GGLE: the enrichment ratio is ≤ 0.25.

Consider MLEW, for which the enrichment ratio was ≤ 0.25.

Take TEHL: the enrichment ratio came out at 12.5.

Regarding YYHL, the enrichment ratio was ≤ 0.25.

As for TEHI, the enrichment ratio stood at 14.2.

Regarding YYHS, the enrichment ratio was ≤ 0.25.

For TEHS, the enrichment ratio was 18.1.

Consider TEHF, for which the enrichment ratio came to 3.55.

Take NEHS: the enrichment ratio is ≤ 0.25.

For the variant TEHY, the enrichment ratio stood at 11.4.

Regarding TEHP, the enrichment ratio was ≤ 0.25.

As to NEHL, the enrichment ratio was ≤ 0.25.

Regarding NEHY, the enrichment ratio is ≤ 0.25.

For the variant YYHY, the enrichment ratio was ≤ 0.25.

Turning to PQEA, the enrichment ratio is ≤ 0.25.

As to YVFQ, the enrichment ratio is ≤ 0.25.

In the case of IQHV, the enrichment ratio is ≤ 0.25.

For the variant PPCA, the enrichment ratio is ≤ 0.25.

Take ETDW: the enrichment ratio is ≤ 0.25.

For TNRM, the enrichment ratio was ≤ 0.25.

Consider MNTM, for which the enrichment ratio came out at 18.9.

For the variant TNTM, the enrichment ratio was 31.2.

With MNWM, the enrichment ratio was found to be 4.81.

Consider MLTM, for which the enrichment ratio came out at 4.75.

As for TNCL, the enrichment ratio was 0.276.

MNTC: the enrichment ratio was ≤ 0.25.

As for MNTS, the enrichment ratio was ≤ 0.25.

On to MNTI, for which the enrichment ratio worked out at 13.1.

In the case of KHVC, the enrichment ratio was ≤ 0.25.

In the case of QGRV, the enrichment ratio was ≤ 0.25.

As to HNCH, the enrichment ratio was ≤ 0.25.

VGDV: the enrichment ratio was ≤ 0.25.

As for NEGH, the enrichment ratio was ≤ 0.25.

As for SRIQ, the enrichment ratio is ≤ 0.25.

For the variant TGMQ, the enrichment ratio was ≤ 0.25.

On to SGMQ, for which the enrichment ratio stood at 15.4.

Regarding SGDS, the enrichment ratio is ≤ 0.25.

Regarding SGGK, the enrichment ratio was ≤ 0.25.

For SGKA, the enrichment ratio is ≤ 0.25.

On to SGSQ, for which the enrichment ratio was determined as 12.9.

In the case of SGGA, the enrichment ratio stood at 8.12.

With SGGQ, the enrichment ratio came out at 14.9.

SGIQ: the enrichment ratio was found to be 11.9.

On to SGHP, for which the enrichment ratio was ≤ 0.25.

In the case of SGIE, the enrichment ratio is ≤ 0.25.

As to AGYL, the enrichment ratio came out at 4.28.

Regarding QKLN, the enrichment ratio was ≤ 0.25.

Take QYFC: the enrichment ratio is ≤ 0.25.

On to SGFQ, for which the enrichment ratio amounted to 2.13.

Turning to EDPV, the enrichment ratio was ≤ 0.25.

Consider PQAT, for which the enrichment ratio was ≤ 0.25.

With HKML, the enrichment ratio was ≤ 0.25.

For the variant TKML, the enrichment ratio came out at 19.2.

With PTML, the enrichment ratio was ≤ 0.25.

With FAML, the enrichment ratio turned out to be 6.33.

For MEML, the enrichment ratio was determined as 12.

For the variant VKML, the enrichment ratio was ≤ 0.25.

For TEML, the enrichment ratio stood at 28.6.

For the variant MAML, the enrichment ratio stood at 25.7.

In the case of MAKL, the enrichment ratio was ≤ 0.25.

As to VRML, the enrichment ratio is ≤ 0.25.

Take NRML: the enrichment ratio was ≤ 0.25.
